According to the supplement of paper PMC10849652:
Of roughly 7,900 targets only a part is listed; those with a hit were picked by preference. About 0.6% of all pairs of compound and target were hits.

Experiments:
Experiment in all cases: log2 fold change, soluble protein after heating vs DMSO (PISA); higher = thermal stabilisation; K562 cells, 10 uM, 30 min; active = over 0.2 and 3.5 SD of the protein, either way, in both replicates (recomputed)
erlotinib = compound: C#Cc1cccc(Nc2ncnc3cc(OCCOC)c(OCCOC)cc23)c1 [erlotinib]
Summary of the method: (§1)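 K562 cells at 2×10^6 cells/mL were treated with 10 μM compound for 30 min. Aliquots were heated for 3 min across 48°C-58°C, pooled, and extracted in PBS with 0.5% NP-40 at 4°C; soluble protein was the supernatant after 21,000xg for 90 min. Soluble protein was quantified by TMTpro 16plex LC-MS/MS with channel sums equalised, and reported as log2 fold change in thermal stability against DMSO controls, with values from duplicates.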

[1] = compound: C/C(=N\NC(=O)C1=CC(=CC=C1)S(=O)(=O)N2CCOCC2)/C3=C(C=CC(=C3)Cl)O
Summary of the method: as §1

[2] = compound: C1=CC(=C(C=C1Cl)C2=NC3=NC=CN=C3C(=N2)NC4=CC=NC=C4)F
Summary of the method: as §1

[3] = compound: C1=CC(=CC=C1C2=NC3=C(N2)C=C(C=C3)C(=O)N)OC4=CC=C(C=C4)Cl
Summary of the method: as §1

[4] = compound: C1=CC2=C(C=CC(=C2)/C=C\3/C(=O)NC(=NCC4=CC=CS4)S3)N=C1
Summary of the method: as §1

[5] = compound: C1=CC2=NC=CN=C2C=C1/C=C/3\C(=O)NC(=O)S3
Summary of the method: as §1

[6] = compound: C1=CC=C(C=C1)C2=NC(=C(N2)C3=CC=NC=C3)C4=CC(=C(C=C4)Cl)O
Summary of the method: as §1

[7] = compound: C1=CC=C2C(=C1)C3=NNC4=CC=CC(=C43)C2=O
Summary of the method: as §1

[8] = compound: C1CCN(C1)C(=O)NC2=CC=CC(=C2)NC3=NC=C(C(=N3)NCCC4=CN=CN4)Br
Summary of the method: as §1

[9] = compound: C1CN(CCC1(CC2=CC=C(C=C2)Cl)N)C3=NC=NC4=C3C=CN4
Summary of the method: as §1

Measured: log2 fold change

PEX11B (UniProt O96011)
inactive: erlotinib 0.016 | [1] 0.058 | [2] 0.162 | [3] -0.001 | [4] 0.056 | [5] 0.087 | [6] 0.142 | [7] -0.012 | [8] -0.097 | [9] 0.041

PLBD2 (UniProt Q8NHP8)
inactive: erlotinib -0.022 | [1] -0.048 | [2] 0.026 | [3] 0.01 | [4] 0.009 | [5] 0.037 | [6] 0.01 | [7] -0.02 | [8] -0.018 | [9] 0.018

PRPF4B (UniProt Q13523)
inactive: erlotinib 0.002 | [1] 0.044 | [2] -0.213 | [3] 0.074 | [4] -0.046 | [5] -0.064 | [6] -0.14 | [7] -0.12 | [8] -0.103 | [9] -0.113

PRMT7 (UniProt Q9NVM4)
inactive: erlotinib 0.093 | [1] 0.132 | [2] 0.064 | [3] -0.017 | [4] 0.142 | [5] 0.018 | [6] -0.109 | [7] -0.039 | [8] 0.031 | [9] -0.031

PIP4K2A (UniProt P48426)
inactive: erlotinib 0.172 | [1] 0.028 | [2] 0.075 | [3] -0.058 | [4] -0.065 | [5] 0.287 | [6] 0.108 | [7] 0.076 | [8] 0.162 | [9] -0.013

PCBP2 isoform 3 (UniProt Q15366)
Sequence of UniProt Q15366 (Q15366 whole entry, looked up): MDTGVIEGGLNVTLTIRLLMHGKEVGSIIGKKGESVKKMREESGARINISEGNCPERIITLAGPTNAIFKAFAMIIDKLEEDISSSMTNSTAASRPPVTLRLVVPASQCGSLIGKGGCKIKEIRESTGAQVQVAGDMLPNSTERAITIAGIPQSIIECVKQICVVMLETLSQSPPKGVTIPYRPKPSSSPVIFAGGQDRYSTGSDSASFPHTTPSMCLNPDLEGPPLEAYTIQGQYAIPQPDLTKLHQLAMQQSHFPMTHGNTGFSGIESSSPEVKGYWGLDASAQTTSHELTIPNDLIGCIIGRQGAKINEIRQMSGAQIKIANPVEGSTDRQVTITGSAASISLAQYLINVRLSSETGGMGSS
inactive: erlotinib -0.01 | [1] 0.087 | [2] 0.038 | [3] -0.039 | [4] 0.019 | [5] 0.025 | [6] 0.063 | [7] 0.017 | [8] -0.039 | [9] 0.01

PSME4 (UniProt Q14997)
inactive: erlotinib -0.011 | [1] 0.017 | [2] -0.028 | [3] 0.065 | [4] 0.055 | [5] 0.022 | [6] -0.007 | [7] 0.027 | [8] 0.008 | [9] 0.014

PDE2A (UniProt O00408)
active: [1] -0.521
inactive: erlotinib -0.055 | [2] -0.011 | [3] -0.034 | [4] 0.161 | [5] -0.099 | [6] 0.137 | [7] 0.113 | [8] -0.077 | [9] 0.184

PC (UniProt P11498)
Sequence of UniProt P11498 (P11498 whole entry, looked up): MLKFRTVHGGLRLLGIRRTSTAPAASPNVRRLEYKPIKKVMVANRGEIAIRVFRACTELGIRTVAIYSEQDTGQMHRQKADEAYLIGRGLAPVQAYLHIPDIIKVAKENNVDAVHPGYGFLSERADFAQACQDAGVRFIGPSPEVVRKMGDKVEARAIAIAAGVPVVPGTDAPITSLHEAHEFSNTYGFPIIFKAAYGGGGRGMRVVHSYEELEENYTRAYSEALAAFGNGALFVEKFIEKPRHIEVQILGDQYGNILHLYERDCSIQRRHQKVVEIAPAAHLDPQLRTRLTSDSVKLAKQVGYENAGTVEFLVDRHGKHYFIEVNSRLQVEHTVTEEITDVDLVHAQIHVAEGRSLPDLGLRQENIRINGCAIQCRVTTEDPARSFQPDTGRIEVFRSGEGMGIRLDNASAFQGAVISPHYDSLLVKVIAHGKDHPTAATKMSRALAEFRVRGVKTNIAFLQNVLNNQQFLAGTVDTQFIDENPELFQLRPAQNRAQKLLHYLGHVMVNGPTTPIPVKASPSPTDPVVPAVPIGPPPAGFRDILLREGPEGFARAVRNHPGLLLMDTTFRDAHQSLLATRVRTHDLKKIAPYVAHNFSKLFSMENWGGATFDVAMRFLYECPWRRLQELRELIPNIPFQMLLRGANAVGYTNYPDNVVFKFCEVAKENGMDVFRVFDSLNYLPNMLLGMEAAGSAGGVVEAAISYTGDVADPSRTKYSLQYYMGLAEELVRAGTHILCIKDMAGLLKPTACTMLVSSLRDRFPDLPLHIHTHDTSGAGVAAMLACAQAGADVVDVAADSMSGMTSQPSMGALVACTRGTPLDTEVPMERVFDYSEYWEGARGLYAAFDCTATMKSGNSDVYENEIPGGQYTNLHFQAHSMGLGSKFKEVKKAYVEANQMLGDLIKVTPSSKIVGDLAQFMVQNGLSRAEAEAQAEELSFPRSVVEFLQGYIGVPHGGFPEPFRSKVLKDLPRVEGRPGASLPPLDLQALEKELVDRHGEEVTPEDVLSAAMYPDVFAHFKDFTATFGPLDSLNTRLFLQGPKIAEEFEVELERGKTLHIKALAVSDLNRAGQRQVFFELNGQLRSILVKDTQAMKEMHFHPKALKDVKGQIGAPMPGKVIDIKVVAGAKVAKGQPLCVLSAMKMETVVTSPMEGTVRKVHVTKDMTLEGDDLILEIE
inactive: erlotinib -0.037 | [1] 0.101 | [2] 0.117 | [3] 0.056 | [4] 0.047 | [5] -0.042 | [6] 0.042 | [7] 0.031 | [8] -0.022 | [9] 0.012

PSMD8 (UniProt P48556)
inactive: erlotinib -0.045 | [1] -0.096 | [2] -0.046 | [3] 0.023 | [4] -0.027 | [5] -0.031 | [6] 0.036 | [7] 0.039 | [8] 0.055 | [9] -0.031

PDPK1 (UniProt O15530)
inactive: erlotinib 0.02 | [1] 0.083 | [2] 0.026 | [3] 0.064 | [4] 0.068 | [5] -0.029 | [6] 0.045 | [7] 0.007 | [8] 0.087 | [9] 0.028

PSMD7 (UniProt P51665)
inactive: erlotinib -0.074 | [1] -0.1 | [2] -0.045 | [3] -0.023 | [4] -0.015 | [5] -0.072 | [6] 0.02 | [7] -0.009 | [8] 0.044 | [9] -0.01

PKN2 (UniProt Q16513)
Sequence of UniProt Q16513 (Q16513 whole entry, looked up): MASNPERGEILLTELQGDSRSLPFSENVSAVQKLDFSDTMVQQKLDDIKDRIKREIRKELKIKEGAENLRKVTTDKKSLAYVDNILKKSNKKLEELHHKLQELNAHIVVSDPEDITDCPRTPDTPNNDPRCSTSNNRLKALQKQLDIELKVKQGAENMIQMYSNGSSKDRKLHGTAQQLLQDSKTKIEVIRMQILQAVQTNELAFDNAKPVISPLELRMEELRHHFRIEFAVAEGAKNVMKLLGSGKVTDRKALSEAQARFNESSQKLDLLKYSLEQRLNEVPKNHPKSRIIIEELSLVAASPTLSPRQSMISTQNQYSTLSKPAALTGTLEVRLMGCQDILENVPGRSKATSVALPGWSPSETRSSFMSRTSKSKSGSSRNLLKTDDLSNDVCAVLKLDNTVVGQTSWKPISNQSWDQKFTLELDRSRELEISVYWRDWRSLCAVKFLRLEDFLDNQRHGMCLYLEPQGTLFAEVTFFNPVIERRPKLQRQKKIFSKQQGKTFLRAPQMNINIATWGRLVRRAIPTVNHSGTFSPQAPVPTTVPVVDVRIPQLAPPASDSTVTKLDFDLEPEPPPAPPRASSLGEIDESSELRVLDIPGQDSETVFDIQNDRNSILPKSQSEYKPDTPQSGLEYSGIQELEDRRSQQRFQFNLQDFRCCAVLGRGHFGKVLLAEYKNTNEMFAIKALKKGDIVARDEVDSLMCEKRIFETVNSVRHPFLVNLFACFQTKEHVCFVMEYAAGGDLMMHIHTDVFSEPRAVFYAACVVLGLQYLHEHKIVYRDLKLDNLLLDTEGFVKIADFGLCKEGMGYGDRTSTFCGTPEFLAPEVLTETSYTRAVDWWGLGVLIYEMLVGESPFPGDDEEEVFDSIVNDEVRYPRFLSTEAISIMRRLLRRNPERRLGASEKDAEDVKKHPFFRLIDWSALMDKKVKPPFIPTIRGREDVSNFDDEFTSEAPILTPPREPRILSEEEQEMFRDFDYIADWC
inactive: erlotinib 0.067 | [1] 0.073 | [2] -0.019 | [3] -0.075 | [4] 0.076 | [5] -0.075 | [6] 0.07 | [7] -0.031 | [8] -0.033 | [9] -0.209

PLK1 (UniProt P53350)
inactive: erlotinib -0.027 | [1] 0.035 | [2] 0.006 | [3] 0.079 | [4] -0.041 | [5] -0.017 | [6] -0.018 | [7] 0.058 | [8] -0.003 | [9] -0.039

PIGH (UniProt Q14442)
inactive: erlotinib -0.036 | [1] 0.068 | [2] 0.049 | [3] 0.027 | [4] 0.042 | [5] -0.03 | [6] -0.065 | [7] -0.054 | [8] -0.005 | [9] 0.009

PDS5A (UniProt Q29RF7)
inactive: erlotinib 0.225 | [1] 0.132 | [2] 0.04 | [3] -0.227 | [4] 0.05 | [5] -0.176 | [6] 0.14 | [7] 0.108 | [8] -0.25 | [9] -0.267

PPP1R14A (UniProt Q96A00)
inactive: erlotinib 0.047 | [1] 0.004 | [2] 0.004 | [3] 0.063 | [4] -0.036 | [5] -0.001 | [7] 0.004 | [8] 0.016 | [9] 0.015
active: [6] 0.341

POLR2G (UniProt P62487)
inactive: erlotinib -0.041 | [1] -0.011 | [2] -0.001 | [3] 0.025 | [4] -0.078 | [5] 0.044 | [6] 0.063 | [7] 0.014 | [8] -0.033 | [9] 0.071

PCGF2 (UniProt P35227)
inactive: erlotinib 0.11 | [1] 0.037 | [2] 0.001 | [3] -0.013 | [4] 0.177 | [5] -0.023 | [6] 0.053 | [7] -0.002 | [8] -0.057 | [9] -0.061

PCYT1A (UniProt P49585)
inactive: erlotinib -0.014 | [1] 0.125 | [2] -0.03 | [3] -0.001 | [4] 0.019 | [5] 0.054 | [6] -0.09 | [7] -0.033 | [8] -0.043 | [9] -0.009

PIK3CD (UniProt O00329)
Sequence of UniProt O00329 (O00329 whole entry, looked up): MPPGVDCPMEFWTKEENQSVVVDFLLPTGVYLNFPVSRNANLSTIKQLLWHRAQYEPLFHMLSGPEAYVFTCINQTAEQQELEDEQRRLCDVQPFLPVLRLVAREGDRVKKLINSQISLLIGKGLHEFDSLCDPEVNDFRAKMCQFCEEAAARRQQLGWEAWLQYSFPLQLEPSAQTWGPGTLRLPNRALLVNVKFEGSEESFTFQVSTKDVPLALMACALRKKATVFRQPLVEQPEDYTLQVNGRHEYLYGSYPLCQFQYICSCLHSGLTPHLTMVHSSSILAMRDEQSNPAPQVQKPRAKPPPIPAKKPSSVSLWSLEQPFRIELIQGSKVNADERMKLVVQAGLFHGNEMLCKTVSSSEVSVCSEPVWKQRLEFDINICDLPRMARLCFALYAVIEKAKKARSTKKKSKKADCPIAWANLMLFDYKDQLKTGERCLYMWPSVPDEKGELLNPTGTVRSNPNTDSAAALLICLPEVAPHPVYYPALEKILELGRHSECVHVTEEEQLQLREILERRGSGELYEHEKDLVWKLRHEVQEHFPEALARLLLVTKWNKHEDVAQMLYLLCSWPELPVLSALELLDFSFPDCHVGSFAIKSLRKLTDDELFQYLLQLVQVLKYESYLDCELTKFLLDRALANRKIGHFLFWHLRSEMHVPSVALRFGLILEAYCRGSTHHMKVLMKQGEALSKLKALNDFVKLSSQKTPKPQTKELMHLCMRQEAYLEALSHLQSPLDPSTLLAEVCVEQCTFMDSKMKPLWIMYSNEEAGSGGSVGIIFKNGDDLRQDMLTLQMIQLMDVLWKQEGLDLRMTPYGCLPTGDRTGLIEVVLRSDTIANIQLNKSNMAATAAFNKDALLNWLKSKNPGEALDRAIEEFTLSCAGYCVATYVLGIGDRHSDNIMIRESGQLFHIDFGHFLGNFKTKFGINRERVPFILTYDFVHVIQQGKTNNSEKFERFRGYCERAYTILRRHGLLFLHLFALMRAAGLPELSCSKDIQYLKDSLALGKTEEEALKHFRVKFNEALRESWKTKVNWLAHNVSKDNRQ
inactive: erlotinib -0.044 | [1] -0.224 | [2] 0.095 | [3] 0.181 | [4] 0.114 | [5] 0.241 | [6] -0.052 | [7] -0.063 | [8] -0.077 | [9] -0.013

PRKACB isoform 2 (UniProt P22694)
inactive: erlotinib 0.013 | [1] 0.049 | [2] -0.065 | [3] 0.072 | [4] 0.007 | [5] 0.008 | [6] -0.034 | [7] -0.096 | [8] -0.095 | [9] 0.007

PDCD4 (UniProt Q53EL6)
inactive: erlotinib 0.107 | [1] -0.041 | [2] 0.14 | [3] -0.051 | [4] 0.16 | [5] 0.145 | [6] 0.072 | [7] 0.108 | [8] 0.024 | [9] 0.027

PLCL1 (UniProt Q15111)
inactive: erlotinib 0.136 | [1] -0.122 | [2] 0.117 | [3] 0.095 | [4] -0.042 | [5] 0.007 | [6] 0.098 | [7] 0.051 | [8] 0 | [9] -0.376

POM121 (UniProt Q96HA1)
inactive: erlotinib -0.013 | [1] -0.075 | [2] -0.127 | [3] 0.033 | [4] 0.118 | [5] -0.008 | [6] -0.137 | [7] -0.185 | [8] -0.087 | [9] -0.106

PRUNE1 (UniProt Q86TP1)
inactive: erlotinib 0.002 | [1] 0.063 | [2] 0.062 | [3] 0.03 | [4] -0.034 | [5] -0.016 | [6] 0.051 | [7] 0.045 | [8] -0.079 | [9] -0.005

POLR2C (UniProt P19387)
inactive: erlotinib 0.05 | [1] 0.037 | [2] -0.006 | [3] -0.051 | [4] -0.038 | [5] -0.053 | [6] 0.172 | [7] 0.001 | [8] 0.117 | [9] 0

PTP4A2 (UniProt Q12974)
inactive: erlotinib -0.054 | [1] 0.03 | [2] 0.134 | [3] 0.049 | [4] 0.018 | [5] -0.051 | [6] 0.205 | [7] -0.125 | [8] -0.029 | [9] -0.097

POTEI (UniProt P0CG38)
Sequence of UniProt P0CG38 (P0CG38 whole entry, looked up): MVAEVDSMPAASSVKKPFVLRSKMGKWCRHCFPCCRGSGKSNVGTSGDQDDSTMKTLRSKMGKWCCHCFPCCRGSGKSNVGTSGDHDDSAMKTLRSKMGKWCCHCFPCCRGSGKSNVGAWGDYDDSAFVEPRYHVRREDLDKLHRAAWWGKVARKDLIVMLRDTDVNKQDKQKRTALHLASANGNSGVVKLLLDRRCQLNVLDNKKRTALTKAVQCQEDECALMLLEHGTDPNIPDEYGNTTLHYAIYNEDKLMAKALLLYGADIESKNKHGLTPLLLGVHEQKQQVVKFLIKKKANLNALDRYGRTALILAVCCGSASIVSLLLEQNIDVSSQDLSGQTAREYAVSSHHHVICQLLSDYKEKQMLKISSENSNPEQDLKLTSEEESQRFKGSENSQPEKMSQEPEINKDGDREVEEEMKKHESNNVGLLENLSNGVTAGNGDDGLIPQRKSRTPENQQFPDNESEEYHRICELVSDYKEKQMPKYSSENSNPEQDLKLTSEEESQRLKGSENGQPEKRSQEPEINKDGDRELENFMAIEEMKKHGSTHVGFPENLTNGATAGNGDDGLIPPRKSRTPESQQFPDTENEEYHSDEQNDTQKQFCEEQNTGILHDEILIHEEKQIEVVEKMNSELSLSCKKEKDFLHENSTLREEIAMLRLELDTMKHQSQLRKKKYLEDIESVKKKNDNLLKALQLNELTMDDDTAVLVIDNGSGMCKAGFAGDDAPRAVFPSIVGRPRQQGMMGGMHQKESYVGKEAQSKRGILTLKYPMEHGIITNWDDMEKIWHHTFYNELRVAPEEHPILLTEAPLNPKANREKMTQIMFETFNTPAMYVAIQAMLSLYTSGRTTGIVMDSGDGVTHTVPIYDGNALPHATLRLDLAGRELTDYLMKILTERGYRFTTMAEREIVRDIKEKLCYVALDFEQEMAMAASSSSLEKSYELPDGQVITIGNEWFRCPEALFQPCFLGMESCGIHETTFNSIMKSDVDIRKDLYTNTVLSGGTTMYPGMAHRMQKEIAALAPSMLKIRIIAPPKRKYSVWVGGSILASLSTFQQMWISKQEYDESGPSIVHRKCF
inactive: erlotinib 0.023 | [1] 0.007 | [2] -0.009 | [3] 0.011 | [4] -0.037 | [5] -0.052 | [6] 0.045 | [7] 0.038 | [8] -0.003 | [9] 0.046

PPP1CA (UniProt P62136)
Sequence of UniProt P62136 (P62136 whole entry, looked up): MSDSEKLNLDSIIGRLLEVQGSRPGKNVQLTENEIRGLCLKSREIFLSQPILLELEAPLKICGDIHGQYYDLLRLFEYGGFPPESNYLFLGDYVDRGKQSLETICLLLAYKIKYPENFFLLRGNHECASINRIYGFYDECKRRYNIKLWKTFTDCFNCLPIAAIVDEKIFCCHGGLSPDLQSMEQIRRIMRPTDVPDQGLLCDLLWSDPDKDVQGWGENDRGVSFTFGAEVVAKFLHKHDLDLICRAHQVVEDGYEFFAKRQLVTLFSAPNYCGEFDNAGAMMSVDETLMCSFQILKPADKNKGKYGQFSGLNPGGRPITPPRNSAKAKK
inactive: erlotinib 0.026 | [1] -0.002 | [2] -0.015 | [3] -0.006 | [4] 0.036 | [5] -0.005 | [6] 0.001 | [7] -0.03 | [8] -0.004 | [9] 0.009
